According to PubChem BioAssay AID624330 (Southern Research Specialized Biocontainment Screening …, 2012):
In all, about 340,000 compounds went through this assay and about 2,100 (0.62%) were called active.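 The calls were made as follows: active = first-screen hits whose inhibition reached a set limit at any dose in the follow-up dose series; inconclusive = inhibition above the set first-screen limit but never retested; inactive = the rest.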 Not all results are given here. Results with a measured potency or affinity are listed apart.

Biological target: Rac GTPase-activating protein 1 (Homo sapiens) (UniProt Q9H0H5)
Assay: blockers of MgcRacGAP-driven Rac1 GTP hydrolysis – biochemical, ADP Hunter fluorescence, primary and confirmatory, confirmation (AID 624330);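 also: fluorescence reports GDP produced by GAP-driven GTP hydrolysis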
Conditions: MgcRacGAP-stimulated Rac1 GTP hydrolysis, at 30 µM, stronger effect = higher value, GST-tagged Rac1 F28L mutant substrate

Rac GTPase-activating protein 1 (Homo sapiens), sequence (Q9H0H5 whole entry, looked up): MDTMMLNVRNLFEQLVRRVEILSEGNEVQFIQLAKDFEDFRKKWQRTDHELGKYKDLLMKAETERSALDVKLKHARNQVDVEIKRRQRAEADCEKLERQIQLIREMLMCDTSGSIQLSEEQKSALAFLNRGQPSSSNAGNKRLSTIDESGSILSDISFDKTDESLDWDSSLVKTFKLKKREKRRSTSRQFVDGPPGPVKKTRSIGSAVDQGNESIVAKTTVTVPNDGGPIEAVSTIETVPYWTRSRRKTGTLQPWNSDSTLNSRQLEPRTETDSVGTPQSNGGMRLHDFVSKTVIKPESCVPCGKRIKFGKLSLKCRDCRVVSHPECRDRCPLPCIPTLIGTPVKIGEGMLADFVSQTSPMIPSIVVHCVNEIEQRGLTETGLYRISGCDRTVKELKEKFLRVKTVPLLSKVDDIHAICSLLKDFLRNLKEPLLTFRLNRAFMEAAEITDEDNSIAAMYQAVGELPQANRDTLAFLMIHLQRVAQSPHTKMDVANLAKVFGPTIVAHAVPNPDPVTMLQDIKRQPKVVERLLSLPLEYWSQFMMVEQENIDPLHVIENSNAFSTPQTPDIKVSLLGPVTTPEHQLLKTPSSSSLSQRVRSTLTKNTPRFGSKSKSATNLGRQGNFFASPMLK

inhibition, inactive:
CCOc1ccccc1OCCCCOc1ccccc1F 8.35%
CCOc1ccccc1C(=O)N[C@H](C(=O)NNC(=O)c1cccs1)C(C)C 2.5%
Cc1ccc(C)c(SCC(=O)NC(=O)NCc2ccccc2)c1 6.96%
Cc1ccc(NC(=O)N2CCCC2C(=O)Nc2ccc(-n3cnnn3)c(C)c2)cc1 (stereo not given) -9.47%
CN1CCCN(C2C3CC4CC(C3)CC2C4)CC1 (stereo not given) 14.8%
CS(=O)(=O)N1CCN(C(=O)NC23CC4CC(CC(C4)C2)C3)CC1 -2.26%
C/C(=N/OCC(=O)Nc1ccc(C)cc1C)c1cccs1 17%
Nc1c([N+](=O)[O-])c(=O)oc2ccccc12 3.99%
O=c1cc(-c2ccccc2[N+](=O)[O-])oc2ccccc12 4.61%
CN(C)S(=O)(=O)c1cccc(C(=O)c2nccn2C)c1 2.41%
Cc1ccc(C(=O)Nc2ncc(C)s2)s1 3.92%
Cc1ccsc1C=Nc1ccc(O)cc1 18.4%
Cc1ccc(-c2nc(C=Nc3ccc(O)cc3)c(O)o2)cc1 19%
COc1ccccc1NS(=O)(=O)c1cc(NC(=O)c2ccc(Cl)nc2)ccc1N1CCCC1 9.85%
CCn1nc(C)c(NC(=O)CSc2nnc(-c3ccco3)n2C)c1C 5.76%
Cc1nn(CCCC(=O)Nc2cnn(Cc3ccc(F)cc3)c2)c(C)c1[N+](=O)[O-] -3.65%
Cc1ccc(NC2CCCN(C(=O)c3ccc(C)c(N4CCNC4=O)c3)C2)cc1C (stereo not given) 15.1%
O=C(c1cccc(N2CCNC2=O)c1)N1CCCC(Nc2cccc(F)c2)C1 (stereo not given) -0.6%
COc1cccc(C(=O)N2CCCC(Nc3ccc(C)c(C)c3)C2)c1 (stereo not given) 16.7%
CC(C)c1ccc(NC2CCCN(C(=O)c3cccc(N4CCNC4=O)c3)C2)cc1 (stereo not given) 9.26%
COc1cc(OC)cc(C(=O)N2CCCC(Nc3ccc(F)cc3)C2)c1 (stereo not given) 3.07%
Cc1ccc(C(=O)N2CCCC(Nc3cccc(F)c3)C2)cc1N1CCNC1=O (stereo not given) 7.34%
CC(C)CNc1nc(N)c([N+](=O)[O-])c(NC2CCCCC2)n1 9.84%
CCc1nn2c(=O)cc(CSCC(=O)Nc3ccccc3Cl)nc2s1 10.2%
Cc1ccc(CN2CCN(Cc3ccc(OC(C)C)cc3)CC2CCO)o1 (stereo not given) 8.44%
Cc1cccnc1NC(=O)CCCNC(=O)c1ccc(Cl)cc1 5.51%
Oc1cccc(CCc2ccccn2)c1 -0.46%
Nc1ccc(CCc2ccccn2)cc1 -1.15%
O=C(COc1ccc(Cl)cc1)OCC(=O)N1CCCCCC1 11.4%
COc1ccc(OCC(=O)OCC(=O)NCc2ccco2)cc1 5.26%
O=C(COC(=O)COc1ccccc1)NCc1ccco1 5.42%
COCCNC(=O)COc1ccc(Oc2ccccc2)cc1 8.68%
COCCNC(=O)COc1cccc(Oc2ccccc2)c1 12.7%
O=C(COc1ccc(Cl)cc1)OCC(=O)N1CCCC1 8.63%
Cc1ccc(CNC(=O)C2CCC(CNS(=O)(=O)c3cccs3)CC2)cc1 (stereo not given) 5.1%
Cc1cccc(NC(=O)CNC(=O)c2ccc(-n3cncn3)c([N+](=O)[O-])c2)c1C 0.04%
Cc1cc(OC(C)C(=O)NCc2cccnc2)c2c(C)cc(=O)oc2c1 (stereo not given) 3.28%
CC(NS(=O)(=O)c1ccc2c(c1)C(C)(C)C(=O)N2C)c1ccccc1 (stereo not given) 3.16%
N/C(=N\c1nc2c(c(=O)[nH]1)CCC2)Nc1ccccc1C(F)(F)F -0.36%
Cn1c(=O)[nH]c(=O)c2c1nc(Br)n2Cc1ccc(Cl)cc1 8.01%
CSc1nc2c(c(=O)[nH]c(=O)n2C)n1Cc1ccc(Cl)cc1 11.4%
O=C(O)CCC(=O)Nc1cccc(-c2nc3ccccc3o2)c1 -9.77%
CCN(CC)S(=O)(=O)c1ccc2c(c1)c(=O)c(C(=O)N1CCN(c3ccccc3)CC1)cn2C 1.44%
CN(C)CCCN1c2ccccc2Sc2ccc3ccccc3c21 15.1%
CCN(CC)CCN1c2ccccc2Sc2ccc3ccccc3c21 10.6%
COc1cc(C(C)=O)ccc1OCC(O)CNCC1(N2CCCCC2)CCCCC1 (stereo not given) 27.1%
OC(CNCC1(N2CCCCC2)CCCCC1)COc1ccc(Cl)cc1Cl (stereo not given) 17.6%
O=C(NCC1CCCO1)c1cc(C(=O)C2CCCCC2)c[nH]1 (stereo not given) 4.74%
CCCCCOC(=O)CSc1nc2c(c(=O)[nH]c(=O)n2C)n1Cc1ccc(Cl)cc1 1.35%
O=C(CSc1ccc(-c2ccco2)nn1)Nc1ccc(F)cc1F 9.4%
COc1ccc(/C=C/C(=O)CCC(=O)O)cc1 2.46%
CN1C(=O)NC(c2ccc(O)cc2)C2=C1CN(c1ccccc1)C2=O (stereo not given) 10.4%
Cc1ccc(N2CC3=C(C2=O)C(c2ccccc2)NC(=O)N3C)cc1 (stereo not given) 6.8%
CSc1ccccc1NC(=S)Nc1cc(C)cc(C)c1 9.21%
COc1ccc(S(=O)(=O)N2CCOCC2)cc1NC(=O)Cc1ccccc1Cl 5.39%
CCN(CC)c1ccc(CNc2ccc(Br)cn2)cc1 4.81%
CCN(CC)c1ccc(NC(=O)c2cncc(Br)c2)cc1 30.6%
O=S(=O)(NC1=NCCCCC1)c1ccc2ccccc2c1 2.56%
O=S(=O)(Nc1nc2c(s1)CCCC2)c1ccc2ccccc2c1 8.29%
CCc1ccc(C(=O)OCC(=O)Nc2cccc(S(=O)(=O)NC3=NCCCCC3)c2)cc1 5.3%
Nc1nc2cc(S(=O)(=O)NC3=NCCCCC3)ccc2s1 38.9%
Cc1ccc(-c2cc(C(=O)N3CCCC3)c3ccccc3n2)s1 3.87%
CCCCn1c(N)c(N(CCOC)C(=O)CSc2ccc([N+](=O)[O-])cc2)c(=O)[nH]c1=O 9.47%
CC1CC1C(=O)OCC(=O)NNC(=O)c1ccc([N+](=O)[O-])cc1 (stereo not given) 2.78%
Cc1ccc(-c2cc(C(=O)N/N=C/c3c(C)nn(-c4ccccc4)c3C)n[nH]2)s1 3.04%
CC(C)NC(=O)N(C)C[C@H]1Oc2ccc(NS(=O)(=O)c3cn(C)cn3)cc2C(=O)N([C@H](C)CO)C[C@@H]1C 12.3%
Cc1cc(Br)ccc1NCc1ccccn1 23.4%
O=C(CN1CCN(S(=O)(=O)c2ccc(Br)cc2)CC1)Nc1ccc(F)cc1F 7.71%
CC1(C)CC(=S)Nc2ccccc2S1 2.74%
CC1(C)CNc2cc([N+](=O)[O-])ccc2S1 9.53%
CSc1ncccc1C(=O)NC1CCCc2c1cnn2-c1ccc(C)c(C)c1 (stereo not given) 3.32%
CCOc1cc(C=NN2CCCCCC2)ccc1O 30.4%
CCOc1cc(/C=N/N=C/c2ccc(O)c(OCC)c2)ccc1O 9.66%
CCOc1cc(/C=N/n2cnnc2)cc(Br)c1O 14.1%
CCOc1cc(/C=N/n2c(C)nc3sc(C)c(C)c3c2=O)ccc1O 10%
CN(C)c1nc(C(=O)O)nc(N2CCOCC2)n1 7.25%
CN(C(=O)c1ccc(NC(=O)Cc2ccc(NC(=O)C3CCCN(C(=O)C4CCCCC4)C3)cc2)cc1)C1CCCC1 (stereo not given) 9%
O=C(Nc1cccc(NS(=O)(=O)c2ccc(S(=O)(=O)NC3CC3)cc2)c1)c1ccccn1 11.8%
NC(=O)CSc1nnc(NC(=O)c2cccc(S(=O)(=O)N3CCCCC3)c2)s1 7.47%
Cc1c(Cl)cccc1NC(=S)NC1CCCC1 8.99%
Nc1nc(-c2cccs2)cs1 18.1%
CN(c1nc(-c2ccccc2)cs1)C1CCS(=O)(=O)C1 (stereo not given) 8.88%
c1ccc(-c2nc(-c3cccnc3)cs2)cc1 7.12%
Oc1ccc(Nc2nc(-c3cccs3)cs2)cc1 19.4%
CN(C(=O)c1cccnc1)c1nc(-c2ccccc2)cs1 0.25%
CN(C(=O)c1ccco1)c1nc(-c2ccccc2)cs1 8.31%
Cc1cc(O)ccc1Nc1nc(-c2cccnc2)cs1 28.4%
c1csc(-c2csc(-c3cccs3)n2)c1 7.41%
COc1cc(OC)c(C(=O)NCCCn2ccnc2)cc1OC 3.26%
O=C(Nc1cccnc1)c1ccco1 -3.68%
CC(=O)N(C)c1ccc(NC(=O)Cc2cccs2)cc1 -7.79%
COC(=O)Cn1c2c(c3cc(C)ccc31)CCCC2NC(C)c1ccccc1 (stereo not given) 12.5%
CCOc1ccc2nc(N3C(=O)C(O)=C(C(=O)c4ccco4)C3c3ccco3)sc2c1 (stereo not given) 10.3%
Cc1ccc2nc(N3C(=O)C(O)=C(C(=O)c4ccc(C)o4)C3c3ccco3)sc2c1 (stereo not given) 14.4%
CCN1CCN(C(c2cccnc2)c2c(NC(=O)c3ccco3)sc(C)c2C)CC1 (stereo not given) 3.07%
O=[N+]([O-])c1ccc(O)c(CNCc2ccccc2)c1 5.59%
Oc1ccc(N=Cc2ccc(OCc3ccccc3)cc2)cc1 9.78%
Oc1c(C=Nc2ccccc2)sc2ccccc12 6.75%
CC1CCCC(C)N1/N=C/c1ccc(O)cc1 (stereo not given) 21.4%
Oc1ccc(C=NC2CCCCC2)cc1 -1.9%
